Assay outcomes (PubChem BioAssay)
CYP2C19 act = human CYP2C19 activators, primary screen, biochemical, luminescence. Cytochrome P450 2C19 (Homo sapiens), P33261. recombinant CYP2C19, luciferin-H EGE luminescence; active compounds read high; 0 = fully inhibited enzyme, 1 = untreated enzyme. activation factor at 5 µM. 96,000 tested, under 10 active. AID 1025, 2008;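 active = activation factor of at least 2 at 5 µM in the primary screen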
CYP2C9 inhib = blockers of cytochrome P450 2C9 activity – biochemical, luminescence, ADME assay, primary screen. P11712. inhibition, % at 5 µM. AID 777, 2007. CYP2C9 Supersomes, luciferin-H conversion. 96,000 compounds, 20% hits;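 active = blocking of liver enzyme CYP2C9 beyond about 50% at 5 µM, limit read from the data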
Target sequence (P11712 whole entry, looked up): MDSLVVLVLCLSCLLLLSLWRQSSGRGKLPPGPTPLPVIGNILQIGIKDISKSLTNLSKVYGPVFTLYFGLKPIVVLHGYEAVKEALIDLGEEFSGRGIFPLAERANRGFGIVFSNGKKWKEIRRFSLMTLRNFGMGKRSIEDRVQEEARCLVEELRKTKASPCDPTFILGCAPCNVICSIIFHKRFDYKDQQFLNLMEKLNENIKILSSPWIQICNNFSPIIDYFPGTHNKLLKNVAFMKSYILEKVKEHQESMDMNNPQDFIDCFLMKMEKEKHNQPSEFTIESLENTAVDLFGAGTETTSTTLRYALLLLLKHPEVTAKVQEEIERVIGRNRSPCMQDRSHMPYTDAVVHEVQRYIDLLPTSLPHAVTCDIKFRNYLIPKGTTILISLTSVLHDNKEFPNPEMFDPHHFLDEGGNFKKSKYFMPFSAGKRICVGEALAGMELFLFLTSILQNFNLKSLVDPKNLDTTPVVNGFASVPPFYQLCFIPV
Cav32 inh = Cav3.2 calcium influx blockers – cell-based, Fluo-4 calcium fluorescence, FDSS, MLSMR library, primary screen; Voltage-dependent T-type calcium channel subunit alpha-1H (Homo sapiens), O95180; Cav3.2-expressing cells; active compounds read low; B-score at 10 µM; 100,000 compounds, 4% hits; AID 449739, 2010;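 active = single-dose well whose peak fluorescence ratio is a statistical outlier from its plate by either plate-standardised score or position-corrected B-score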
CYP2C9 activ = human CYP2C9 activators, primary screen, biochemical, luminescence. Cytochrome P450 2C9 (Homo sapiens), P11712. recombinant CYP2C9, luciferin-H conversion; active compounds read high; factor 1 = untreated enzyme, 0 = blocked. activation factor at 5 µM. 96,000 compounds, 1.4% hits;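 active = activation factor of 2 or more for CYP2C9 at a 5 µM dose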
CYP2C19 inh = blockers of cytochrome P450 2C19 activity – biochemical, luminescence, ADME assay, primary screen. CYP2C19 Supersomes, luciferin-H EGE luminescence, 30 min. inhibition, % at 5 µM. 96,000 compounds, 21% hits. AID 778, 2007;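 active = CYP2C19 inhibition above a set limit at 5 µM in the primary screen, cut at about 50% in these data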
Each line names hits and unclear results; the compound was inactive in the other large screens. Sampled rows, rich in hits. Any-hit rate of the full collection: about 27%.

CC(C)CNC(=O)NC(=O)COc1c(F)c(F)cc(F)c1F	none
C=C(C)CSc1nncn1/N=C/c1ccc(OC)cc1	CYP2C9 inhib 55.1, Cav32 inh -6.04, CYP2C19 inh 62.9
CCOc1ccc2ccccc2c1C(=O)Nc1cc(=O)n(C)c(=O)n1C	none (no result: CYP2C19 act, CYP2C9 inhib, CYP2C9 activ, CYP2C19 inh)
S=C(c1ccc(N2CCOCC2)cc1)N1CCOCC1	none
O=C(CCC1COc2ccccc2O1)NC1CCCCC1 (stereo not drawn)	CYP2C19 inh 56.4
COC(=O)CSc1snnc1-c1ccc(Cl)cc1Cl	CYP2C19 inh 77
Cc1onc(-c2c(F)cccc2Cl)c1C(=O)NCc1cccs1	CYP2C9 inhib 84, CYP2C19 inh 85
O=C(OCc1cc2ccccc2[nH]c1=O)C1CCCCC1	CYP2C9 inhib 96, CYP2C19 inh 89
Cc1cc(C(C#N)c2cccc(Cl)c2)n2ncnc2n1 (stereo not drawn)	none (no result: Cav32 inh)
C=CCOn1c(=O)c(-c2ccc(OC)c(OC)c2)[n+]([O-])c2ccccc21	none
COC(=O)CN(C)C1CC(=O)N(c2ccc(Cl)cc2)C1=O (stereo not drawn)	none
Cc1cccc(-n2c(SCC(=O)Nc3nonc3C)nnc2-c2ccoc2C)c1	CYP2C9 inhib 54
O=C(CCN1C(=O)C2C3C=CC(C3)C2C1=O)N1CC(=O)N(CCc2ccccc2)C(=O)C1 (stereo not drawn)	none (no result: Cav32 inh)
Cc1cc(Oc2ccccc2)nc(SCC(=O)Nc2ccc(Cl)cc2Cl)n1	CYP2C9 inhib 93.3, Cav32 inh -5.82, CYP2C19 inh 99.2
CC(=O)N(Cc1cc2cc(C)c(C)cc2n2nnnc12)CC1COCCO1 (stereo not drawn)	none
CC(=O)Nc1cccc(Oc2ccc(-c3noc(C)n3)cc2)c1	CYP2C9 inhib 57.0, CYP2C19 inh 76.5
CC(=O)Nc1ccc(SCC(=O)c2cc(C)n(C)c2C)cc1	CYP2C19 inh 79
Cc1occc1-c1nnc(SCC(=O)c2ccccc2)n1CC1CCCO1 (stereo not drawn)	none
CCOC(=O)N1CCC(NC(=O)c2cc3c(C)nc4ccccc4c3o2)CC1	CYP2C9 inhib 61.4
CC(=O)Nc1ccc(S(=O)(=O)NNC(=O)c2cc3c4ccccc4n(C)c3s2)cc1	none
S=C(Nc1ccc(Cl)c(Cl)c1)NC1CCN(Cc2ccccc2)CC1	none (no result: CYP2C19 act, CYP2C9 inhib, CYP2C9 activ, CYP2C19 inh)
CC(C)CCNC(=O)C1CCN(C(=O)N(C)C)CC1	none
CCOC(=O)c1nnn(-c2nc(OC)nc(N3CCCC3)n2)c1-c1ccccc1	CYP2C9 inhib 53.0, CYP2C19 inh 67.9 (no result: Cav32 inh)
COC(=O)[C@@H]1[C@H]2C[C@H]3c4[nH]c5ccccc5c4CCN3C[C@@H]2CC[C@@H]1O	none (no result: CYP2C19 act, CYP2C9 inhib, CYP2C9 activ, CYP2C19 inh)
COc1ccccc1NC(=O)CCc1nc(-c2cccs2)no1	CYP2C19 inh 84.6
CC(C)[C@H]1C=C(C(=O)O)O[C@@H](OCCCCO)C1	none (no result: CYP2C19 act, CYP2C9 inhib, CYP2C9 activ, CYP2C19 inh)
CCn1c(=O)n(CC)c2cc(S(=O)(=O)Nc3ccccc3C)c(C)cc21	CYP2C9 inhib 75.5, CYP2C19 inh 71.6
CN(C)c1nc(Nc2ccc(Cl)cc2)nc(OCC#N)n1	none
COc1ccccc1CNc1ncnc2c1cnn2-c1ccccc1	none (no result: CYP2C19 act, CYP2C9 inhib, CYP2C9 activ, CYP2C19 inh)
O=C(CSc1ncn[nH]1)OCN1C(=O)c2ccccc2C1=O	none
CCOC(=O)c1sc(SCc2ccccc2)c2c1CC(C)(C)CC2=O	none (no result: CYP2C19 act, CYP2C9 inhib, CYP2C9 activ, CYP2C19 inh)
O=C(CCC1N=C2c3ccccc3N=C(SCc3ccccc3Cl)N2C1=O)NCc1ccco1 (stereo not drawn)	CYP2C9 inhib 59.8, Cav32 inh -4.19
COc1ccc(CN(C(=O)c2oc3ccccc3c2C)C2CCS(=O)(=O)C2)cc1OC (stereo not drawn)	CYP2C9 inhib 95.6, CYP2C19 inh 75.2
O=c1ccn(-c2cccc(C(F)(F)F)c2)nc1-c1ccn(-c2ccccc2F)n1	CYP2C9 inhib 69, Cav32 inh -8
Cc1noc(C)c1COc1ccc(C(=O)OCc2nnc(-c3ccc(Cl)cc3)o2)cc1	CYP2C9 inhib 95, Cav32 inh -6.3, CYP2C19 inh 79
Cc1ccccc1-n1c(Cc2cccs2)n[nH]c1=S	none
O=C1CCCC2=C1C(c1ccco1)Nc1ccc3ccccc3c12 (stereo not drawn)	none
COc1cccc(C2C(=O)N(C3CCCCC3)CC(=O)N2Cc2ccc(F)cc2)c1 (stereo not drawn)	none
CCCCCC(=O)N1CC2(C)CN(C(=O)CCCCC)CC(C)(C1)C2=O	none
C=CCOc1cccc(C2C(C(=O)c3ccco3)=C(O)C(=O)N2Cc2ccncc2)c1 (stereo not drawn)	CYP2C9 inhib 83.9
COC(=O)c1sccc1NC(=O)CSc1nnnn1-c1ccccc1C	none
CSc1cccc(NC(=O)CN(C)S(=O)(=O)c2ccc(F)cc2)c1	CYP2C19 inh 63 (no result: Cav32 inh)
CCOC(=O)C1(C)NC(c2ccc(OC)cc2OC)C2C(=O)N(c3cccc(OC)c3)C(=O)C21 (stereo not drawn)	CYP2C9 inhib 83, CYP2C19 inh 80 (no result: Cav32 inh)
COc1ccc(C2C(C(=O)N3CCCCC3)CC(=O)N2c2ccc(OC)cc2)cc1 (stereo not drawn)	none
COc1c2ccc(C(=O)NCCCCc3ccccc3)cc2nn1C	none
COc1ccc(-c2cc(C(F)(F)F)nc(SCC(=O)Nc3cc(C)on3)n2)cc1OC	none
COc1cc(/C=C/C(=O)NCc2cccnc2)cc(OC)c1OC	none
O=C1c2cnc3nc(SCc4ccc(Cl)cc4)nn3c2CC2c3ccccc3CCN12 (stereo not drawn)	CYP2C9 inhib 50.6, Cav32 inh -6.27
O=C(COC(=O)CCc1ccc(S(=O)(=O)N2CCCCC2)cc1)Nc1ccc2c(c1)OCO2	CYP2C9 inhib 76, Cav32 inh -5.5
COCc1cc(C)nc(OCC(=O)N/N=C\c2cc(C)n(-c3cccc(C(F)(F)F)c3)c2C)c1C#N	CYP2C9 inhib 65.1, Cav32 inh -4.85
CC12COC3(C(=O)Nc4nccs4)CC1CCC32C (stereo not drawn)	CYP2C19 inh 59.6
O=C1CCc2cc(S(=O)(=O)NC(Cc3ccccc3)C(=O)NC3CCCC3)ccc2N1 (stereo not drawn)	none
Cc1sc2c(c1C)c(=O)nc1n2Cc2ccccc2-1	none (no result: Cav32 inh)
Cc1ccc(SCc2ccc(C(=O)NCc3ccncc3)cc2)cc1	CYP2C9 inhib 99.2, CYP2C19 inh 82.6
Cc1ccccc1NC(=O)Nc1ccccc1C(=O)NCc1ccccc1	CYP2C9 inhib 59
CCCCN(N=Nc1nonc1OC)c1nonc1OC	CYP2C9 inhib 73, CYP2C19 inh 85
COc1cccc(-c2cc(C(=O)NCCCn3ccnc3)no2)c1	CYP2C9 inhib 71, CYP2C19 inh 80
CCN(CC)CCN1C(=O)c2ccccc2NC1c1cccc(F)c1 (stereo not drawn)	none
CC(=O)Nc1cccc(NC(=O)c2c(-c3ccccc3Cl)noc2C)c1	none
Cc1ccc(C)c(C(=O)NCc2ccncc2)c1	CYP2C9 inhib 53.7
Cc1cc(C)c(C)c(/C=C(/C#N)C(N)=S)c1C	CYP2C9 inhib 65
CCN1CCN(c2nc3c(C)cccn3c(=O)c2/C=C(\C#N)S(=O)(=O)c2ccccc2)CC1	CYP2C9 inhib 90
CCOC(=O)CSc1n[nH]c(-c2cccnc2)n1	none (no result: Cav32 inh)
CCOc1cc(CNCCSc2nnnn2C)cc(Br)c1OCc1ccccc1	CYP2C9 inhib 81, CYP2C19 inh 94
CCOc1ccc(CCNC(=O)c2cc3sccc3n2C)cc1OCC	CYP2C9 inhib 67, CYP2C19 inh 94 (no result: Cav32 inh)
